Measured values: PubChem BioAssay
Values joined by “and” are separate entries in the source; they are usually repeats but may differ in a detail not shown here. Equal entries are not always repeated. Results filed as inconclusive are left out. Active and inactive are the calls of the source.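 The calls were made as follows, unless noted: active = normalized viability below 100% at a tested concentration; inactive = the rest.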

Columns and labels:
[1] = ovarian cancer cell viability with rucaparib, profiling panel, oncology-focused library, rucaparib conditional (AID 1508598); conditions: patient-derived ovarian cancer cells, CellTiter-Glo viability, 144 h, stronger effect = lower value
[2] = growth inhibition of DIPG glioma cells, dose response, cell-based, SU-DIPG-IV, MIPE4.0, CellTiter-Glo, qHTS (AID 1347063; cut-off not given, nearly all actives have AC50 up to about 30 µM;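 also: compound exposure lasted 48 hours before the viability readout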); conditions: SU-DIPG-IV viability, CellTiter-Glo ATP luminescence
[3] = growth inhibition of DIPG glioma cells, dose response, cell-based, SU-DIPG-XIII, MIPE5.0, CellTiter-Glo, qHTS (AID 1347064; cut-off not given, nearly all actives have AC50 up to about 23 µM;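 as to AC50: cells exposed to compound for 48 hours before the viability read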); conditions: SU-DIPG-XIII viability, CellTiter-Glo ATP luminescence
[4] = SU-DIPG-VI glioma cell viability, MIPE4.0 library, CellTiter-Glo luminescence, qHTS (AID 1347066; cut-off not given, nearly all actives have AC50 up to about 30 µM;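 also: cells exposed to compound for 48 hours before readout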); conditions: CellTiter-Glo ATP luminescence
[5] = SU-DIPG-XXV glioma cell viability, MIPE5.0 library, qHTS (AID 1347068; cut-off not given, nearly all actives have IC50 up to about 30 µM;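 as to IC50: cells exposed to compound for 48 hours before viability readout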)
[6] = sensitizers of A549 cells to miR-34 induction, primary screen, imaging, A549 dox-inducible miR-34, nuclei and caspase counts (AID 1347080;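 active = compounds whose cell count with miR-34 switched on is under 0.7 times the count with it off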); conditions: A549 miR-34 inducible, Hoechst nuclei count, 48 h
[7] = growth inhibition of DIPG glioma cells, dose response, cell-based, JHH-DIPG-1, MIPE4.0, CellTiter-Glo, qHTS (AID 1347062; cut-off not given, nearly all actives have AC50 up to about 27 µM); conditions: JHH-DIPG-1 viability, CellTiter-Glo ATP luminescence
[8] = survival rescue of mitochondrial mutant cells in low glucose, primary screen, MELAS cybrids, Rieske KO mouse fibroblasts, CellTiter-Glo (AID 1508586;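 active = mean z-score across replicates of 1.96 or higher in either the MELAS or the Rieske mutant cell line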;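 also: z relative to plate mean and SD of compound and empty wells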)
[9] = viability loss in pontine glioma line – cell-based, SU-DIPG-XXV, MIPE5.0, CellTiter-Glo, qHTS, dose response (AID 1347065; cut-off not given, nearly all actives have AC50 up to about 26 µM;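 also: cells exposed to compound for 48 hours before ATP readout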); conditions: CellTiter-Glo ATP luminescence
[10] = JHH-DIPG-1 glioma cell viability, MIPE5.0 library, CellTiter-Glo luminescence, qHTS (AID 1347067; cut-off not given, nearly all actives have AC50 up to about 26 µM;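 also: cells exposed to compound for 48 hours before readout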); conditions: JHH-DIPG-1 glioma viability, CellTiter-Glo ATP luminescence
[11] = modifiers of HSF1 nuclear foci, imaging, Selleck Cancer Library (AID 1347162; in the data active = plate-normalised HSF1 focus index below about 0.46); conditions: human cells, at 10 µM; SSMD: measured here: HSF1 foci SSMD mean; cell count: measured here: cell number; plate-normalised HSF1 focus index: stronger effect = lower value
[12] = at 0.0781 µM, OCI-P5x cells, without rucaparib
[13] = at 0.313 µM, OCI-C5x cells, with rucaparib 10 µM, 100% = cells with rucaparib alone
[14] = at 0.313 µM, OCI-C5x cells, without rucaparib
[15] = at 0.313 µM, OCI-P5x cells, with rucaparib 20 µM, 100% = cells with rucaparib alone
[16] = at 0.313 µM, OCI-P5x cells, without rucaparib
[17] = at 1.25 µM, OCI-C5x cells, with rucaparib 10 µM, 100% = cells with rucaparib alone
[18] = at 1.25 µM, OCI-C5x cells, without rucaparib
[19] = at 1.25 µM, OCI-P5x cells, with rucaparib 20 µM, 100% = cells with rucaparib alone
[20] = at 1.25 µM, OCI-P5x cells, without rucaparib
[21] = at 5 µM, OCI-C5x cells, with rucaparib 10 µM, 100% = cells with rucaparib alone
[22] = at 5 µM, OCI-C5x cells, without rucaparib
[23] = at 5 µM, OCI-P5x cells, with rucaparib 20 µM, 100% = cells with rucaparib alone
[24] = at 5 µM, OCI-P5x cells, without rucaparib
[25] = stronger effect = lower value, cell number ratio, induced over uninduced
[26] = measured here: relative caspase fold change +Dox/-Dox
[27] = measured here: total cells with miR-34 induction, stronger effect = lower value
[28] = measured here: total cells without miR-34 induction
[29] = MELAS cybrid survival, CellTiter-Glo 48 h, stronger effect = higher value
[30] = Rieske KO mouse fibroblast survival, CellTiter-Glo 72 h

## O=C(Nc1cccnc1)N1CCC(Cc2cccc(Oc3ccc(C(F)(F)F)cn3)c2)CC1
[1]; [12]
  viability: 102% (inactive)
[1]; [13]
  viability: 117% (inactive)
[1]; [14]
  viability: 117% (inactive)
[1]; [15]
  viability: 106% (inactive)
[1]; [16]
  viability: 98.4% (active)
[1]; [17]
  viability: 134% (inactive)
[1]; [18]
  viability: 129% (inactive)
[1]; [19]
  viability: 100% (inactive)
[1]; [20]
  viability: 96.3% (active)
[1]; [21]
  viability: 126% (inactive)
[1]; [22]
  viability: 124% (inactive)
[1]; [23]
  viability: 87.1% (active)
[1]; [24]
  viability: 85.5% (active)

## C[C@]1(CO)CN(c2cc(C(=O)Nc3ccc4c(c3)-c3c(c(C(N)=O)nn3-c3ccc(F)cc3)CC4)c(Cl)cn2)C[C@@]1(C)CO
[2]
  AC50: 2.09 µM (active)

## C[C@H](Cc1ccc(O)c(O)c1)[C@@H](C)Cc1ccc(O)c(O)c1
[2]
  AC50: 16.6 µM (active)
[3]
  AC50: 18.6 µM (active)
[4]
  AC50: 23.5 µM (active)
[5]
  outcome: inactive
[6]; [25]
  fold change: 1.02 (inactive)
[6]; [26]
  fold change: 0.821
[6]; [27]
  cell count: 8920
[6]; [28]
  cell count: 8770

## Cc1cc(Cl)ccc1OCCCC(=O)NO
[7]
  outcome: inactive
[5]
  outcome: inactive
[6]; [25]
  fold change: 0.893 (inactive) and 0.9 (inactive)
[6]; [26]
  fold change: 2.21 and 0.917
[6]; [27]
  cell count: 6940 and 6970
[6]; [28]
  cell count: 7770 and 7740
[8]; [29]
  z-score: -0.389 (inactive)
[8]; [30]
  z-score: 0.796

## CC(C)NC(=O)COc1cccc(-c2nc(Nc3ccc4[nH]ncc4c3)c3ccccc3n2)c1
[3]
  AC50: 5.9 µM (active)
[9]
  AC50: 5.25 µM (active)

## C[C@@H](N)c1ccc(C(=O)Nc2ccnc3[nH]ccc23)cc1
[2]
  AC50: 0.418 µM (active)
[4]
  outcome: inactive
[5]
  IC50: 18.6 µM (active)

## COc1c(Cl)cc2c([nH]c3cnccc32)c1NC(=O)c1cccnc1C
[2]
  AC50: 2.96 µM (active)

## C[C@@H]1CCNC(=O)c2cc3ccc(C(=O)Nc4nc5ccccc5n4CCCN(C)C)cc3n21
[3]
  outcome: inactive

## NS(=O)(=O)c1ccc(Nc2nc(OCC3CCCCC3)c3[nH]cnc3n2)cc1
[7]
  outcome: inactive
[5]
  outcome: inactive

## O=C1NC(=O)/C(=C/c2ccc(-c3ccc(F)cc3O)o2)S1
[7]
  outcome: inactive
[10]
  outcome: inactive
[6]; [25]
  fold change: 1.04 (inactive) and 0.983 (inactive)
[6]; [26]
  fold change: 2.12 and 0.302
[6]; [27]
  cell count: 6690 and 5950
[6]; [28]
  cell count: 6460 and 6050

## CN(C)C(=O)[C@H](O)[C@H](Cc1ccccc1)NC(=O)c1cc2cc(Cl)ccc2[nH]1
[2]
  AC50: 4.18 µM (active)
[3]
  outcome: inactive
[9]
  outcome: inactive
[10]
  outcome: inactive
[5]
  outcome: inactive
[6]; [25]
  fold change: 0.925 (inactive)
[6]; [26]
  fold change: 1.42
[6]; [27]
  cell count: 8280
[6]; [28]
  cell count: 8950

## CC[C@H](Nc1ncnc2nc[nH]c12)c1nc2cccc(F)c2c(=O)n1-c1ccccc1
[2]
  AC50: 16.6 µM (active)
[3]
  outcome: inactive
[10]
  outcome: inactive
[5]
  outcome: inactive
[11]
  SSMD: 2.21
  cell count: 7370
  plate-normalised HSF1 focus index: 1.08 (inactive)
[1]; at 0.000305 µM, OCI-C5x cells, with rucaparib 10 µM, 100% = cells with rucaparib alone
  viability: 99.3% (active)
[1]; at 0.000305 µM, OCI-C5x cells, without rucaparib
  viability: 121% (inactive)
[1]; at 0.000305 µM, OCI-P5x cells, with rucaparib 20 µM, 100% = cells with rucaparib alone
  viability: 96.5% (active)
[1]; at 0.000305 µM, OCI-P5x cells, without rucaparib
  viability: 104% (inactive)
[1]; at 0.00122 µM, OCI-C5x cells, with rucaparib 10 µM, 100% = cells with rucaparib alone
  viability: 104% (inactive)
[1]; at 0.00122 µM, OCI-C5x cells, without rucaparib
  viability: 124% (inactive)
[1]; at 0.00122 µM, OCI-P5x cells, with rucaparib 20 µM, 100% = cells with rucaparib alone
  viability: 98.6% (active)
[1]; at 0.00122 µM, OCI-P5x cells, without rucaparib
  viability: 105% (inactive)
[1]; at 0.00488 µM, OCI-C5x cells, with rucaparib 10 µM, 100% = cells with rucaparib alone
  viability: 108% (inactive)
[1]; at 0.00488 µM, OCI-C5x cells, without rucaparib
  viability: 116% (inactive)
[1]; at 0.00488 µM, OCI-P5x cells, with rucaparib 20 µM, 100% = cells with rucaparib alone
  viability: 82.2% (active)
[1]; at 0.00488 µM, OCI-P5x cells, without rucaparib
  viability: 96.9% (active)
[1]; at 0.0195 µM, OCI-C5x cells, with rucaparib 10 µM, 100% = cells with rucaparib alone
  viability: 101% (inactive)
[1]; at 0.0195 µM, OCI-C5x cells, without rucaparib
  viability: 138% (inactive)
[1]; at 0.0195 µM, OCI-P5x cells, with rucaparib 20 µM, 100% = cells with rucaparib alone
  viability: 87.8% (active)
[1]; at 0.0195 µM, OCI-P5x cells, without rucaparib
  viability: 105% (inactive)
[1]; at 0.0781 µM, OCI-C5x cells, with rucaparib 10 µM, 100% = cells with rucaparib alone
  viability: 110% (inactive)
[1]; at 0.0781 µM, OCI-C5x cells, without rucaparib
  viability: 129% (inactive)
[1]; at 0.0781 µM, OCI-P5x cells, with rucaparib 20 µM, 100% = cells with rucaparib alone
  viability: 96.3% (active)
[1]; [12]
  viability: 104% (inactive)
[1]; [13]
  viability: 105% (inactive)
[1]; [14]
  viability: 119% (inactive)
[1]; [15]
  viability: 103% (inactive)
[1]; [16]
  viability: 115% (inactive)
[1]; [17]
  viability: 103% (inactive)
[1]; [18]
  viability: 139% (inactive)
[1]; [19]
  viability: 105% (inactive)
[1]; [20]
  viability: 109% (inactive)
[1]; [21]
  viability: 110% (inactive)
[1]; [22]
  viability: 133% (inactive)
[1]; [23]
  viability: 98.1% (active)
[1]; [24]
  viability: 102% (inactive)

## O=c1cc(CN2CCOCC2)occ1OCCCCCSc1ccnc2cc(C(F)(F)F)ccc12
[2]
  outcome: inactive
[3]
  AC50: 18.6 µM (active)
[9]
  AC50: 23.5 µM (active)
[10]
  AC50: 18.6 µM (active)
[5]
  IC50: 20.9 µM (active)
[6]; [25]
  fold change: 0.876 (inactive)
[6]; [26]
  fold change: 0.509
[6]; [27]
  cell count: 6290
[6]; [28]
  cell count: 7180
[8]; [29]
  z-score: -0.449 (inactive)
[8]; [30]
  z-score: 0.747

## Cn1cc(-c2cnn3c(N)c(Br)c([C@@H]4CCCNC4)nc23)cn1
[2]
  AC50: 2.09 µM (active)
[10]
  outcome: inactive

## CCc1ccc(N(CC(C)C)S(=O)(=O)c2ccc(OCC3CCOCC3)c(CO)c2)cc1
[3]
  outcome: inactive
[9]
  AC50: 20.9 µM (active)
